Pf Dd2 inh – blocks in vitro growth of P. falciparum Dd2. P. falciparum Dd2 growth, SYBR Green, 72 h. Potency, µM (titrated, usually from 28.9 µM), without a hit: at the highest dose activity, negative = inhibition, usual class: inhibitors. 120,000 compounds, 4.3% hits; active means well fitted inhibition curve with a large enough effect;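 further: plate controls were DMSO vehicle for no effect and reference drug for full effect; nearly all actives have a fitted effect of over 65% in size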
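Infected erythrocytes (Dd2, 0.3% parasitemia, 2.5% hematocrit final) are added to compound in RPMI-1640/Albumax II medium, grown 72 h at 37C in low oxygen, then lysed with saponin/Triton-X containing SYBR Green and read by fluorescence.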
* hit, by the source's call; i = inactive; [ ] = remark or other dose. This is one part of a sample in which hits are shown more often than they occur. Potency means the concentration at half of the fitted maximal effect.

SMILES	Pf Dd2 inh
COc1cc(-c2nccc3c(=O)cc(N(C)c4ccccc4)oc23)ccn1	i
O=C(c1cccc(Cl)c1)N1CCc2nc(C3CC3)nc(-c3ccc(O)cc3)c2CC1	5µM*
CC(Sc1cn(CCNC(=O)c2ccccc2F)c2ccccc12)c1ccccc1 (stereo not drawn)	-20%
Cc1ccc(-c2cnc([C@@H]3COCCN3Cc3cn(C)c4ccccc34)[nH]2)cc1	i
CC(C)c1nc2c(c(-c3ccc(O)cc3)n1)CN(CC1CCCCC1)CC2	3.5µM*
O=C(NCC1(O)CCCCC1)c1ccc2nc(Cc3ccccc3F)oc2c1	-17%
COc1cc(NC(=O)Cn2c(-c3ccccc3)nc(C)c(CCO)c2=O)cc(OC)c1	8.9µM*
COCC(=O)N1CCCn2ccnc2C1C(C)C (stereo not drawn)	19%
CNC(=O)c1c(NC(=O)c2ccc(S(=O)(=O)N3CCC(C)CC3)cc2)sc2c1CCC2	0%
Cc1cc(C(N)=O)c(-c2ccc(N)nc2)nc1C	5%
CN1CC(=O)N(C2CCNCC2)Cc2c1ncnc2N1CCC(O)CC1	13%
O=C(CN1CCCC1=O)N1CCN(Cc2ccccc2)CC1	7%
Cc1ccc(S(=O)(=O)N2CCC(Oc3ncccc3C(=O)N3CCOCC3)C2)cc1C (stereo not drawn)	-24%
CCc1cccc2c(C(CC(=O)N3CCCCC3)c3cccc(C)c3)c[nH]c12 (stereo not drawn)	i
COCCNC(=O)CCc1c(C)nn(-c2ccc(F)cc2)c1Oc1ccccc1F	-1%
COC(=O)c1cncc(N2CCCC3(CCC(=O)N(Cc4ccccc4)C3)C2)n1 (stereo not drawn)	6%
COc1ccccc1C(O)c1nc(Nc2ccc(C(C)C)cc2)n[nH]1 (stereo not drawn)	i
CCCS(=O)(=O)N1CC[C@@H]2COCCN(Cc3ccccc3)[C@@H]2C1	-18%
COc1ccc2[nH]c3c(c2c1)CCNC31CCN(C(=O)Cc2ccncc2)CC1	i
Cc1ccc(C)c(-c2nc(Cn3c(=O)cc(-c4ccccc4)c4c(C)nn(C)c43)c(C)o2)c1	43%
COc1ccc(OC)c(NC(=O)c2c(NCc3ccc(C)o3)sc3c2CCC(C)C3)c1 (stereo not drawn)	11µM*
Cc1cc(C)c(S(=O)(=O)NCCn2c(C)cnc2C2CC2)cc1C	11µM*
O=C(Cn1cccc1-c1nc(-c2ccccc2)no1)Nc1cc(F)cc(F)c1	10%
Cc1ccccc1-n1cc(-c2ccnc(NC(C)Cc3ccncc3)n2)cn1 (stereo not drawn)	8.9µM*
Cc1ccc(Cn2c(C3CCN(C(=O)c4cccc(C)c4)CC3)n[nH]c2=O)cc1	-28%
SMILES	Pf Dd2 inh
COc1cccc(CNC(=O)[C@@H]2C[C@@H](O)CN2C2CCN(C(=O)Cc3ccc(Cl)cc3)CC2)c1	13µM*
CC(C)c1nc2nccc(-c3cc4ccccc4o3)n2n1	-25%
CCOc1ccccc1NC(=O)C1c2ccccc2C(=O)N(CCOC)C12CCCCC2 (stereo not drawn)	4µM*
CCC(CC)C(=O)N1CCc2nc(OCCOC)ccc2C1	i
O=C1CCN(S(=O)(=O)c2ccccc2)CCCN(C(=O)Cc2ccccc2)CCN1	i
O=C1NCCCCCCN(C(=O)c2ccccn2)[C@H]2CCCC[C@@H]12	16%
COc1ccc(CNc2oc(COc3cccc(C)c3)nc2C#N)cc1	0%
O=C(NCc1ccc(F)cc1)C1CCc2nnc(-c3ccc(Cl)nc3)n21 (stereo not drawn)	7.1µM*
COc1ccc(NC(=O)c2nc(C(O)c3cccc(O)c3)oc2C)cn1 (stereo not drawn)	-11%[44.1 µM]
CS(=O)(=O)c1ccc(OC[C@H]2C[C@@H](NC(=O)Nc3ccccc3)[C@H](O)[C@@H]2O)cc1	-21%[44.1 µM]
Cn1cc(CN2Cc3c(cc(N4CCOCC4)nc3-c3cccnc3)C2=O)cn1	-23%[44.1 µM]
COCCCNc1nc(NCc2cccc(Cl)c2)c2cnn(C)c2n1	-9%
Cc1ccc(OCc2nc(C3CCNC3)no2)cc1 (stereo not drawn)	-1%
O=C([C@@H]1C[C@H](F)CN1S(=O)(=O)c1ccccc1)N1CCOCC1	134%
O=C(CCn1ccc(=O)[nH]c1=O)NC1CCCN(CCCc2ccccc2)C1 (stereo not drawn)	-10%
Cc1cn2nnc(C(=O)NC3CCCCC3)c2c(=O)[nH]1	-40%
CN1[C@@H](CCC(=O)NCc2ccco2)CNC(=O)[C@@H]2[C@H]1CCN2Cc1ccc(O)cc1	0%[44.1 µM]
CN1C(=O)CC(C(=O)O)C12CCN(Cc1ccccc1OC1CCCC1)CC2 (stereo not drawn)	-12%
O=C(NCCc1ccccc1)NC1CCc2nnc(C3CC3)n2CC1 (stereo not drawn)	32%
CCC(=O)N(C1CCOCC1)C1CCN(S(=O)(=O)c2cccc(Cl)c2)CC1	-2%
COCCC(=O)N1CCCCCCNC(=O)CC1c1ccccc1 (stereo not drawn)	19%
O=C(O)c1[nH]ncc1CN1CCC(N2CCC(C(=O)NCC3CCCO3)CC2)CC1 (stereo not drawn)	7%
C#CCN(C)C(=O)C[C@@H]1CCNC[C@@H]1Cc1cc(COc2ccccc2)on1	10µM*

Compound activity: PubChem, National Center for Advancing Translational Sciences (NCATS)
